# Source: PubChem BioAssay (NCATS)
# Records with an inconclusive call do not appear. Active and inactive are the calls of the source. The call rests on the fitted dose curve; in most records, active means well fitted cell-killing curve with a large enough effect; inconclusive means small, poorly fitted or top-dose-only effect, or effect the other way; inactive means no such curve, though single readings can be large or run the other way.
# How the values were obtained:
# [1] = Quantitative High-Throughput drug screen in 47 multiple myeloma cell lines against the NCATS MIPE library collection: VP6_DJ cell viability assay (AID 1919867); further: nearly all actives have a fitted effect of over 40% in size
# How it was run: (§1)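 500 cells/well; MIPE 4.0 drugs pin-transferred; 48 h, 37C, 5% CO2. CellTiter-Glo, 5 min RT, luminescence. Controls: DMSO 100%, media 0%.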
# [2] = Quantitative High-Throughput drug screen in 47 multiple myeloma cell lines against the NCATS MIPE library collection: OPM2_DSMZ cell viability assay (AID 1919872); further: nearly all actives have a fitted effect of over 30% in size
# How it was run: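 CellTiter-Glo luminescence (ATP) after 48 h compound exposure, 37C/5% CO2; 500 cells/well; MIPE 4.0 approved/investigational drugs pinned in; DMSO = 100%, media only = 0% viability.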
# [3] = Quantitative High-Throughput drug screen in 47 multiple myeloma cell lines against the NCATS MIPE library collection: KMS28BM_JCRB cell viability assay (AID 1919874); further: nearly all actives have a fitted effect of over 35% in size
# How it was run: as §1
# [4] = Quantitative High-Throughput drug screen in 47 multiple myeloma cell lines against the NCATS MIPE library collection: PE2_PLB cell viability assay (AID 1919869); further: nearly all actives have a fitted effect of over 35% in size
# How it was run: as §1
# [5] = Quantitative High-Throughput drug screen in 47 multiple myeloma cell lines against the NCATS MIPE library collection: PCM6_Riken cell viability assay (AID 1919870); further: nearly all actives have a fitted effect of over 30% in size
# How it was run: as §1
# [6] = Quantitative High-Throughput drug screen in 47 multiple myeloma cell lines against the NCATS MIPE library collection: KMS11_JCRBsus cell viability assay (AID 1919873); further: nearly all actives have a fitted effect of over 50% in size
# How it was run: as §1
# [7] = Quantitative High-Throughput drug screen in 47 multiple myeloma cell lines against the NCATS MIPE library collection: XG1_PLB cell viability assay (AID 1919866); further: nearly all actives have a fitted effect of over 35% in size
# How it was run: as §1
# [8] = Quantitative High-Throughput drug screen in 47 multiple myeloma cell lines against the NCATS MIPE library collection: RPMI8226_ATCC cell viability assay (AID 1919871); further: nearly all actives have a fitted effect of over 30% in size
# How it was run: as §1
# [9] = Quantitative High-Throughput drug screen in 47 multiple myeloma cell lines against the NCATS MIPE library collection: UTMC2_PLB cell viability assay (AID 1919868); conditions: CellTiter-Glo ATP luminescence, 48 h; viability (% of DMSO control): at 45.8 µM (top of the series); further: nearly all actives have a fitted effect of over 55% in size
# How it was run: as §1
# Potency means the concentration at half of the fitted maximal effect.
smiles,measurement,setting,value
Cc1cc(CS(=O)(=O)c2ccccc2)cc(OCc2ccc(CN3CCC[C@H]3CO)cc2)c1,Potency,[1],0.296 µM (active)
same,Potency,[2],inactive
same,Potency,[3],inactive
CC(C)(O)CC(=O)NCCn1ccc2ncnc(Nc3ccc(Oc4cccc(C(F)(F)F)c4)c(Cl)c3)c21,Potency,[1],inactive
same,Potency,[4],23.5 µM (active)
same,Potency,[3],26.4 µM (active)
C[C@@H](O)[C@H]1C(=O)N2C(C(=O)OCOC(=O)C(C)(C)C)=C(SC3CN(C4=NCCS4)C3)[C@H](C)[C@H]12,Potency,[1],inactive
same,Potency,[5],23.5 µM (active)
same,Potency,[2],inactive
same,Potency,[6],inactive
C[C@@H]1[C@H](C)CC[C@]2(C(=O)O)CC[C@]3(C)C(=CC[C@@H]4[C@@]5(C)CC[C@H](O)C(C)(C)[C@H]5CC[C@]43C)[C@@H]12,Potency,[7],1.36 µM (active)
same,Potency,[4],inactive
same,Potency,[5],12.1 µM (active)
same,Potency,[8],27 µM (active)
same,Potency,[2],42.9 µM (active)
same,Potency,[6],inactive
O=C1CN2Cc3c(ccc(Cl)c3Cl)N=C2N1,Potency,[9],inactive
same,Potency,[4],20.9 µM (active)
same,Potency,[8],18.7 µM (active)
CC(C)(C)c1[nH]cnc1C=c1[nH]c(=O)c(=Cc2ccccc2)[nH]c1=O,Potency,[7],inactive
same,Potency,[2],inactive
CCOc1ccccc1N=Nc1c(C)[nH]n(-c2nc(-c3ccccc3)cs2)c1=O,Potency,[7],1.05 µM (active)
same,Potency,[4],inactive
same,Potency,[8],2.35 µM (active)
same,Potency,[2],inactive
C[C@]12CCC3=C4CCC(=O)C=C4CC[C@@H]3[C@H]1CC[C@@]2(O)CC#N,Potency,[7],inactive
same,Potency,[4],inactive
same,Potency,[8],inactive
same,Potency,[2],inactive
same,Potency,[3],inactive
COc1ccc(C=CC(=O)Nc2ccccc2C(=O)O)cc1OC,Potency,[7],6.62 µM (active)
same,Potency,[4],14.8 µM (active)
same,Potency,[5],inactive
same,Potency,[8],inactive
same,Potency,[2],inactive
CN(C)CCN(C)C(=O)c1ccc(NC(=O)Nc2ccc(-c3nc(N4CCOCC4)c4ccn(CC(F)(F)F)c4n3)cc2)cc1,Potency,[1],0.0469 µM (active)
same,Potency,[9],0.0074 µM (active)
same,Potency,[4],0.0074 µM (active)
same,Potency,[8],0.0833 µM (active)
same,Potency,[2],0.187 µM (active)
same,Potency,[6],0.0372 µM (active)
same,Potency,[3],0.0148 µM (active)
CN(C)CCOc1cc(-c2cn[nH]c2)ccc1NC(=O)C1COc2ccccc2O1 (stereo not drawn),Potency,[7],2.35 µM (active)
same,Potency,[9],6.62 µM (active)
same,Potency,[4],16.6 µM (active)
same,Potency,[5],4.69 µM (active)
same,Potency,[8],inactive
same,Potency,[3],5.9 µM (active)
CC(=O)OCC(=O)[C@@]1(O)CC[C@H]2[C@@H]3CCC4=CC(=O)C=C[C@]4(C)[C@@H]3[C@@H](O)C[C@@]21C,Potency,[7],inactive
same,Potency,[4],inactive
same,Potency,[5],inactive
same,Potency,[2],inactive
Cc1csc(-c2nnc(Nc3ccc(Oc4ncccc4-c4ccnc(N)n4)cc3)c3ccccc23)c1,Potency,[7],0.469 µM (active)
same,Potency,[5],20.9 µM (active)
CC(C)C[C@H](NC(=O)c1cc2ccccc2s1)C(=O)N1CCN(C(=O)[C@H](CO)NS(=O)(=O)c2ccc(Cl)cc2Cl)CC1,Potency,[1],18.7 µM (active)
same,Potency,[4],23.5 µM (active)
same,Potency,[5],23.5 µM (active)
same,Potency,[6],20.9 µM (active)
same,Potency,[3],20.9 µM (active)
CN(C)CCCNC(=O)c1ccc(-c2cc(O)c3ncccc3c2)cc1,Potency,[5],inactive
same,Potency,[8],18.7 µM (active)
same,Potency,[6],23.5 µM (active)
CCn1c(-c2nonc2N)nc2cncc(CNC3CCNCC3)c21,Potency,[4],5.9 µM (active)
same,Potency,[5],4.18 µM (active)
same,Potency,[3],20.9 µM (active)
Oc1ccc(C=Cc2cc(O)cc(O)c2)cc1,Potency,[5],inactive
same,Potency,[8],18.7 µM (active)
same,Potency,[2],inactive
same,Potency,[6],16.6 µM (active)
same,Potency,[3],inactive
Cc1ccc(C(=O)N(CCCN)[C@@H](c2nc3cc(Cl)ccc3c(=O)n2Cc2ccccc2)C(C)C)cc1,Potency,[5],5.26 µM (active)
same,Potency,[2],inactive
CC(=O)NCCC(=O)N[C@@H](CCC(N)=O)C(=O)N[C@@H](CO)C(=O)N[C@@H](CCC(N)=O)C(=O)N[C@@H](CCC(N)=O)C(=O)N[C@H](C(=O)N[C@@H](Cc1ccccc1)C(=O)N[C@]1(C)CCCCCCC=CCCC[C@@](C)(C(=O)N[C@@H](CCC(N)=O)C(=O)N[C@@H](CC(N)=O)C(N)=O)NC(=O)[C@H](CC(C)C)NC(=O)[C@H](CC(C)C)NC(=O)[C@@H](CCCNC(=N)N)NC(=O)[C@H](Cc2c[nH]c3ccccc23)NC(=O)[C@H](CC(C)C)NC(=O)[C@H](CC(N)=O)NC1=O)[C@H](C)O,Potency,[4],20.9 µM (active)
same,Potency,[8],9.35 µM (active)
same,Potency,[3],inactive
O=[N+]([O-])c1ccc(Nc2ccccc2-c2ccccc2)c2nonc12,Potency,[4],20.9 µM (active)
COc1nccc(-c2c(-c3ccc(F)cc3)ncn2C2CCC(O)CC2)n1 (stereo not drawn),Potency,[4],18.7 µM (active)
same,Potency,[6],4.18 µM (active)
Nc1ccc(-c2ccc3ncc4ccc(=O)n(-c5cccc(C(F)(F)F)c5)c4c3c2)cn1,Potency,[2],0.0059 µM (active)
CC1C(=O)OC2C(O)C34C5CC(C(C)(C)C)C36C(OC(=O)C6O)OC4(C(=O)O5)C12O (stereo not drawn),Potency,[4],inactive
same,Potency,[8],inactive
same,Potency,[2],inactive
same,Potency,[6],inactive
same,Potency,[3],inactive
CCC[C@H](N[C@@H](C)C(=O)N1[C@@H]2CCCC[C@H]2C[C@H]1C(=O)O)C(=O)OCC,Potency,[9],1.32 µM (active)
same,Potency,[5],inactive
same,Potency,[8],9.35 µM (active)
same,Potency,[3],inactive
